Assay results reported in PubChem BioAssay (EPA / NIEHS).
Results filed as inconclusive are left out. Calls of active or inactive are those of the source. How the source made its calls, unless noted: active means hit-call score of the fitted dose curve at least 0.9, where 1 is the maximum; inactive means score below 0.9.

What was measured:
[1] = target: Retinoic acid receptor RXR-alpha (Homo sapiens) (UniProt P19793); assay: ATG_RXRa_TRANS: Attagene TRANS-FACTORIAL HepG2 Assay for human Retinoid X Receptor alpha (RXRa) (AID 2283012; active means hit-call score of the fitted dose curve at least 0.9, where 1 is the maximum)
Retinoic acid receptor RXR-alpha (Homo sapiens), sequence (P19793 whole entry, looked up, the tested form may be a part): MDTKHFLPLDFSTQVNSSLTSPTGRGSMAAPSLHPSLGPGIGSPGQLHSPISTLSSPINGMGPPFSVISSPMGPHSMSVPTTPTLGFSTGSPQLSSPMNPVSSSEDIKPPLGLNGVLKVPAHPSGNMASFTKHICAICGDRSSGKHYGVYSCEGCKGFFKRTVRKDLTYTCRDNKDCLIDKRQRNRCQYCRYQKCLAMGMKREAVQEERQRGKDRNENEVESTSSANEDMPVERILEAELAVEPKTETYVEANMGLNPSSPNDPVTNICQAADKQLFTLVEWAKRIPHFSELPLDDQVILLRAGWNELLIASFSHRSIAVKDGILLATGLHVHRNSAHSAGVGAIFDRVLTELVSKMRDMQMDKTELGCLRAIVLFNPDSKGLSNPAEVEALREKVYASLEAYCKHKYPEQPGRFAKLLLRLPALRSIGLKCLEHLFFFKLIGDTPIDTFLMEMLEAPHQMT
How it was run: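 Measures exogenous chimeric NR-GAL4 activity in transfected HepG2 liver cells after 24 h of dosing. Induced reporter mRNA was detected by RT-PCR with capillary electrophoresis, and gain of signal was analysed against DMSO.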

[2] = target: human Retinoid X Receptor beta (RXRb), RXRB (gene 6257) (UniProt P28702); assay: ATG_RXRb_TRANS: Attagene TRANS-FACTORIAL HepG2 Assay for human Retinoid X Receptor beta (RXRb) (AID 2283013; active means hit-call score of the fitted dose curve at least 0.9, where 1 is the maximum)
human Retinoid X Receptor beta (RXRb), RXRB (gene 6257), sequence (P28702 whole entry, looked up, the tested form may be a part): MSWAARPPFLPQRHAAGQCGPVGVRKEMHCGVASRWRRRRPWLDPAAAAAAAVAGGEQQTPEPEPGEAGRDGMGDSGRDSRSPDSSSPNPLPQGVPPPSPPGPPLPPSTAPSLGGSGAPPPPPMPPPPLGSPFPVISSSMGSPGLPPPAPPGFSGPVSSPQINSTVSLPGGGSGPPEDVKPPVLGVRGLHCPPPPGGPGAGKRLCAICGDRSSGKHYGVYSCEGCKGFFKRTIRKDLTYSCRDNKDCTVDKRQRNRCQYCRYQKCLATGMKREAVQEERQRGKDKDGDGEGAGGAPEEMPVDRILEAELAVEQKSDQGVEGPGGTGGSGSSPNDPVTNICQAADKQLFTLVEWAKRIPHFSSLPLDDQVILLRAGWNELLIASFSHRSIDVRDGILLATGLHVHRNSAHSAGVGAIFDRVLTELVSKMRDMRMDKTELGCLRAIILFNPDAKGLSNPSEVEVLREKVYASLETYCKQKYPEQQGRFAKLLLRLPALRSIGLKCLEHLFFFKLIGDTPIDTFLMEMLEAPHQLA
How it was run: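 Chimeric receptor-Gal4 activity was assessed in transiently transfected human HepG2 cells after 24 h exposure. Transcripts from GAL4-UAS reporters were quantified by fluorescent RT-PCR and capillary electrophoresis, with DMSO as negative control and baseline.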

[3] = read-out: E-selectin (Homo sapiens) (UniProt P16581); assay: BSK_3C_Eselectin: BioMAP Diversity Plus: 3C Assay for Eselectin Biomarker Activity (AID 2283015); conditions: primary human endothelial cells (HUVEC); actives raise or lower the signal;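 on outcome: cell surface E-selectin protein quantified by ELISA 24 h after dosing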
How it was run: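 HUVEC, 3C stimulation; compound exposure 24 h; E-selectin by ELISA; gain- or loss-of-signal fitted bidirectionally vs DMSO baseline.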

[4] = read-out: Interleukin-1 alpha (IL1a), IL1A (gene 3552); assay: BSK_BE3C_IL1a: BioMAP Diversity Plus: BE3C Assay for Interleukin-1 alpha (IL1a) Biomarker Activity (AID 2283016); conditions: primary human bronchial epithelial cells; actives raise or lower the signal
How it was run: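 Signal from IL-1a ELISA, taken 24 h after chemical dosing of human bronchial epithelial cells, is compared with DMSO as baseline using bidirectional curve fitting.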

[5] = read-out: Monocyte Chemoattractant Protein-1 (MCP1), CCL2 (gene 6347); assay: BSK_3C_MCP1: BioMAP Diversity Plus: 3C Assay for Monocyte Chemoattractant Protein-1 (MCP1) Biomarker Activity (AID 2283017); conditions: primary human endothelial cells (HUVEC); actives raise or lower the signal
How it was run: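 HUVEC, 3C system; 24 h chemical exposure; MCP-1 by ELISA; bidirectional curve fit vs DMSO baseline.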

[6] = read-out: Monocyte Chemoattractant Protein-1 (MCP1), CCL2 (gene 6347); assay: BSK_4H_MCP1: BioMAP Diversity Plus: 4H Assay for Monocyte Chemoattractant Protein-1 (MCP1) Biomarker Activity (AID 2283018); conditions: primary human endothelial cells (HUVEC); actives raise or lower the signal
How it was run: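 Endothelial cells from umbilical vein were treated with test chemical, then after 24 h MCP-1 levels were quantified by ELISA; endpoint values came from bidirectional fitting with DMSO as baseline of activity.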

[7] = read-out: Human Leukocyte Antigen - DR isotype (HLADR), HLA-DRA (gene 3122); assay: BSK_3C_HLADR: BioMAP Diversity Plus: 3C Assay for Human Leukocyte Antigen - DR isotype (HLADR) Biomarker Activity (AID 2283019); conditions: primary human endothelial cells (HUVEC); actives raise or lower the signal;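 on outcome: ELISA of cell-surface HLA-DR on HUVEC 24 h after dosing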
How it was run: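 HUVEC, 3C stimulation, 24 h post-dose; HLA-DR by ELISA; bidirectional curve fit vs DMSO baseline; gain or loss of signal scored.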

[8] = read-out: Interleukin-8 (IL8), CXCL8 (gene 3576); assay: BSK_3C_IL8: BioMAP Diversity Plus: 3C Assay for Interleukin-8 (IL8) Biomarker Activity (AID 2283020); conditions: primary human endothelial cells (HUVEC); actives raise or lower the signal
How it was run: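 Endothelial primary cells of human umbilical vein origin are dosed with chemical; after 24 h the IL-8 biomarker is measured by ELISA, and concentration–response is fitted in both directions versus DMSO.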

[9] = read-out: Monokine induced gamma interferon (MIG), CXCL9 (gene 4283); assay: BSK_3C_MIG: BioMAP Diversity Plus: 3C Assay for Monokine induced gamma interferon (MIG) Biomarker Activity (AID 2283021); conditions: primary human endothelial cells (HUVEC); actives raise or lower the signal
How it was run: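 Endothelial primary cells (human umbilical vein) are dosed with test chemical in the 3C system. MIG levels are measured by ELISA at 24 h and fitted in both directions relative to DMSO.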

[10] = BSK_3C_SRB: Viability Assessment in the BioMAP Diversity Plus: 3C Assay (AID 2283023); conditions: primary human endothelial cells (HUVEC);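 further: fitted both ways against DMSO so a hit may be signal rise or drop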
How it was run: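 HUVEC, 24 h post-dose; 10% TCA fix, 0.1% SRB stain, A560 nm. Bidirectional curve fit vs DMSO negative control.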

[11] = read-out: Matrix Metallopeptidase 1 (MMP1), MMP1 (gene 4312); assay: BSK_BE3C_MMP1: BioMAP Diversity Plus: BE3C Assay for Matrix Metallopeptidase 1 (MMP1) Biomarker Activity (AID 2283024); conditions: primary human bronchial epithelial cells; actives raise or lower the signal
How it was run: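 MMP1 signal, measured by ELISA after a 24 h chemical exposure of human primary bronchial epithelial cells, is analysed with bidirectional fitting using DMSO as negative control.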

[12] = BSK_3C_Vis: BioMAP Diversity Plus: 3C Assay for Morphology Visualization (AID 2283025); conditions: primary human endothelial cells (HUVEC);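 further: fitted both ways so gain or loss versus DMSO counts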
How it was run: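 Morphology read by light microscopy serves as a background control for the multiplexed 3C assay in human umbilical vein endothelial cells, taken 24 h after dosing, with DMSO as the negative control and bidirectional curve fitting.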

[13] = BSK_4H_SRB: Viability Assessment in the BioMAP Diversity Plus: 4H Assay (AID 2283027); conditions: primary human endothelial cells (HUVEC);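 further: cells exposed to compound for 24 h before staining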;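 on AC50: curves fitted both ways versus DMSO so AC50 may be loss or gain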
How it was run: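 Cytotoxicity readout: sulforhodamine B (0.1%) staining of total protein after 10% TCA fixation, measured at 560 nm in human umbilical vein endothelium at 24 h. DMSO set the baseline; fitting was bidirectional.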

[14] = read-out: Thrombomodulin, THBD (gene 7056); assay: BSK_3C_Thrombomodulin: BioMAP Diversity Plus: 3C Assay for Thrombomodulin Biomarker Activity (AID 2283029); conditions: primary human endothelial cells (HUVEC); actives raise or lower the signal
How it was run: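 Endothelial cells from umbilical vein are dosed with test chemical and incubated 24 h. Thrombomodulin is then quantified by ELISA, with DMSO serving as negative control and activity baseline.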

[15] = target: human Thyroid Receptor alpha (THRa1), THRA (gene 7067) (UniProt P10827); assay: ATG_THRa1_TRANS: Attagene TRANS-FACTORIAL HepG2 Assay for human Thyroid Receptor alpha (THRa1) (AID 2283014; active means hit-call score of the fitted dose curve at least 0.9, where 1 is the maximum)
human Thyroid Receptor alpha (THRa1), THRA (gene 7067), sequence (P10827 whole entry, looked up, the tested form may be a part): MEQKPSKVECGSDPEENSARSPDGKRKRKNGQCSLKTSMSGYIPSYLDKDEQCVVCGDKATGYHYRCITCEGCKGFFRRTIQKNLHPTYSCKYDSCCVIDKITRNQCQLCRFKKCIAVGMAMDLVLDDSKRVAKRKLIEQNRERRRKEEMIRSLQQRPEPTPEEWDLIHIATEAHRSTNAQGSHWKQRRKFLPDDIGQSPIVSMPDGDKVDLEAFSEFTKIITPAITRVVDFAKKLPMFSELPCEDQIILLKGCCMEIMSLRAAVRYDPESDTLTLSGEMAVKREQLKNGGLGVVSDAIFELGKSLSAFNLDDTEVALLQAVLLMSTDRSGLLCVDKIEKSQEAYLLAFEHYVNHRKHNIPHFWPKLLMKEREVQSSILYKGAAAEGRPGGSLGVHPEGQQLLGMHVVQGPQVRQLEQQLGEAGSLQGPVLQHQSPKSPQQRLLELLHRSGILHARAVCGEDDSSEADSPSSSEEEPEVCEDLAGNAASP
How it was run: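 Transient HepG2 transfection, NR-Gal4 chimera driving GAL4-UAS reporters; 24 h compound exposure; total RNA, oligo(dT) RT, PCR, fluorescent primer extension, capillary electrophoresis. Upward direction vs DMSO control.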

[16] = target: human Vitamin D Receptor (VDR), VDR (gene 7421) (UniProt P11473); assay: ATG_VDR_TRANS: Attagene TRANS-FACTORIAL HepG2 Assay for human Vitamin D Receptor (VDR) (AID 2283022; active means hit-call score of the fitted dose curve at least 0.9, where 1 is the maximum)
human Vitamin D Receptor (VDR), VDR (gene 7421), sequence (P11473 whole entry, looked up, the tested form may be a part): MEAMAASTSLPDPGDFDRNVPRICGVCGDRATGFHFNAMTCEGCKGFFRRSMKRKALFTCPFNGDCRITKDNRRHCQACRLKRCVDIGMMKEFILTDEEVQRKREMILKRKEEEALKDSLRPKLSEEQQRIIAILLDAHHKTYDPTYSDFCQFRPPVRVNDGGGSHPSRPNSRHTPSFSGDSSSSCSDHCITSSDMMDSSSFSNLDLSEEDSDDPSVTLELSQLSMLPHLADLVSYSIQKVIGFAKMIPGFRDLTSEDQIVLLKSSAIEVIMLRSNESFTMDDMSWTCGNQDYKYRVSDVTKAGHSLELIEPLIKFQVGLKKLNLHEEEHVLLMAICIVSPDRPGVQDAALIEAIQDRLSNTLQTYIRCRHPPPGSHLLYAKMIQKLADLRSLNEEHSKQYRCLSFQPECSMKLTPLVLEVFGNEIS
How it was run: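 RT-PCR/capillary electrophoresis read-out of reporter mRNA induction in transiently transfected HepG2; 24 h dosing; chimeric NR-Gal4 (TRANS format); gain-of-signal fit against DMSO baseline.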

[17] = read-out: Pselectin, SELP (gene 6403); assay: BSK_4H_Pselectin: BioMAP Diversity Plus: 4H Assay for Pselectin Biomarker Activity (AID 2283026); conditions: primary human endothelial cells (HUVEC); actives raise or lower the signal
How it was run: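 Endothelial primary cells (human umbilical vein) are dosed, incubated 24 h, and assayed for surface P-selectin by ELISA; responses in either direction are fitted relative to the DMSO negative control.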

[18] = BSK_BE3C_SRB: Viability Assessment in the BioMAP Diversity Plus: BE3C Assay (AID 2283028); conditions: primary human bronchial epithelial cells
How it was run: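 Primary human bronchial epithelium; chemical dosing, 24 h; 10% TCA fix, 0.1% SRB stain, A560; bidirectional fit vs DMSO baseline.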

E-selectin (Homo sapiens), sequence (P16581 whole entry, looked up): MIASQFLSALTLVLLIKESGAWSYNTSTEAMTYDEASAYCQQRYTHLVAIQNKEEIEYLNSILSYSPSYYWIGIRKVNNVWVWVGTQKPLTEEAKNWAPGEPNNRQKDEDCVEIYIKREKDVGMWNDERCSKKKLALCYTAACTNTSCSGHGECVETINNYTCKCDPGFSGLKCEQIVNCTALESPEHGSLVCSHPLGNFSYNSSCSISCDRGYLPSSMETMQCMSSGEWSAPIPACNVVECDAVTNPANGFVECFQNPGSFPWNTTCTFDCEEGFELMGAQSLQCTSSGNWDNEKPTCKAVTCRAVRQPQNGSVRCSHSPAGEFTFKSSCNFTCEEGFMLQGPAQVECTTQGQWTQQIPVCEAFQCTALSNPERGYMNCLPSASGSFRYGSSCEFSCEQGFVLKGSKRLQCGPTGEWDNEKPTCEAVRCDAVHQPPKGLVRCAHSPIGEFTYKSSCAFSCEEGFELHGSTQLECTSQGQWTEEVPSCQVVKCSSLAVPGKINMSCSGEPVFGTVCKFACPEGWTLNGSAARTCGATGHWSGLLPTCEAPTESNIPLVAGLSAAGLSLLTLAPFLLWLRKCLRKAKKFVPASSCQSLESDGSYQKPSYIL

## CCCCCCOC(=O)c1ccccc1C(=O)OCCCCCC
[1]
  outcome: inactive
[2]
  outcome: inactive
[3]
  outcome: inactive
[4]
  outcome: inactive
[5]
  AC50: 29.1 µM (active)
[6]
  outcome: inactive
[7]
  outcome: inactive
[8]
  AC50: 31.1 µM (active)
[9]
  outcome: inactive
[10]
  AC50: 15.1 µM (active)
[11]
  outcome: inactive
[12]
  outcome: inactive
[13]
  outcome: inactive
[14]
  outcome: inactive

## COc1ccc(O)c(C(C)(C)C)c1
[2]
  AC50: 8.56 µM (active)
[15]
  outcome: inactive
[3]
  outcome: inactive
[4]
  outcome: inactive
[5]
  outcome: inactive
[6]
  outcome: inactive
[7]
  outcome: inactive
[8]
  outcome: inactive
[9]
  outcome: inactive
[16]
  outcome: inactive
[10]
  outcome: inactive
[11]
  outcome: inactive
[17]
  outcome: inactive
[13]
  outcome: inactive
[14]
  outcome: inactive

## CO/C=C(/C(=O)OC)c1ccccc1COc1cccc(C(F)(F)F)n1
[1]
  outcome: inactive
[2]
  AC50: 13.2 µM (active)
[15]
  outcome: inactive
[3]
  AC50: 7.64 µM (active)
[4]
  outcome: inactive
[5]
  AC50: 7.3 µM (active)
[6]
  outcome: inactive
[7]
  AC50: 9.84 µM (active)
[8]
  AC50: 10.1 µM (active)
[9]
  outcome: inactive
[16]
  outcome: inactive
[10]
  AC50: 20 µM (active)
[11]
  outcome: inactive
[12]
  outcome: inactive
[13]
  AC50: 7.84 µM (active)
[14]
  outcome: inactive

## CCOCCOC(C)=O
[2]
  outcome: inactive
[15]
  outcome: inactive
[3]
  outcome: inactive
[4]
  outcome: inactive
[5]
  outcome: inactive
[6]
  outcome: inactive
[7]
  outcome: inactive
[8]
  outcome: inactive
[9]
  outcome: inactive
[10]
  outcome: inactive
[11]
  outcome: inactive
[12]
  outcome: inactive
[17]
  outcome: inactive
[13]
  outcome: inactive
[14]
  outcome: inactive

## c1cc2ccc3cccc4ccc(c1)c2c34
[1]
  outcome: inactive
[2]
  AC50: 41.4 µM (active)
[15]
  outcome: inactive
[3]
  outcome: inactive
[4]
  outcome: inactive
[5]
  outcome: inactive
[6]
  outcome: inactive
[7]
  outcome: inactive
[8]
  outcome: inactive
[9]
  outcome: inactive
[16]
  outcome: inactive
[10]
  outcome: inactive
[11]
  outcome: inactive
[12]
  outcome: inactive
[17]
  outcome: inactive
[13]
  outcome: inactive
[18]
  outcome: inactive
[14]
  outcome: inactive

## Oc1ccc(Cl)cc1Cl
[15]
  outcome: inactive
[3]
  outcome: inactive
[4]
  outcome: inactive
[5]
  outcome: inactive
[6]
  outcome: inactive
[7]
  outcome: inactive
[8]
  outcome: inactive
[9]
  outcome: inactive
[10]
  outcome: inactive
[11]
  outcome: inactive
[13]
  outcome: inactive
[14]
  outcome: inactive

## O=C(NC(=O)c1c(F)cccc1F)Nc1cc(Cl)c(OC(F)(F)C(F)F)c(Cl)c1
[1]
  outcome: inactive
[2]
  outcome: inactive
[15]
  outcome: inactive
[3]
  outcome: inactive
[4]
  outcome: inactive
[5]
  outcome: inactive
[6]
  outcome: inactive
[7]
  outcome: inactive
[8]
  outcome: inactive
[9]
  outcome: inactive
[10]
  outcome: inactive
[11]
  outcome: inactive
[12]
  AC50: 39 µM (active)
[17]
  outcome: inactive
[13]
  outcome: inactive
[14]
  outcome: inactive
